Out of some 310,000 compounds screened, about 14,000 (4.5%) showed an effect of 50% or more. Effects have a minus sign here. This is one part of a sample in which strong results are shown more often than they occur.
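Note: peak tail current of the secondary pulse compared with the same well before compound.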

The target in this test is human ether-à-go-go-related gene (hERG) potassium channel (human, UniProt Q12809). The test can be described thus: primary screen, population patch clamp on CHO cells stably expressing hERG; higher = less effect of the substance.
Chain of human ether-à-go-go-related gene (hERG) potassium channel (Q12809 whole entry, looked up): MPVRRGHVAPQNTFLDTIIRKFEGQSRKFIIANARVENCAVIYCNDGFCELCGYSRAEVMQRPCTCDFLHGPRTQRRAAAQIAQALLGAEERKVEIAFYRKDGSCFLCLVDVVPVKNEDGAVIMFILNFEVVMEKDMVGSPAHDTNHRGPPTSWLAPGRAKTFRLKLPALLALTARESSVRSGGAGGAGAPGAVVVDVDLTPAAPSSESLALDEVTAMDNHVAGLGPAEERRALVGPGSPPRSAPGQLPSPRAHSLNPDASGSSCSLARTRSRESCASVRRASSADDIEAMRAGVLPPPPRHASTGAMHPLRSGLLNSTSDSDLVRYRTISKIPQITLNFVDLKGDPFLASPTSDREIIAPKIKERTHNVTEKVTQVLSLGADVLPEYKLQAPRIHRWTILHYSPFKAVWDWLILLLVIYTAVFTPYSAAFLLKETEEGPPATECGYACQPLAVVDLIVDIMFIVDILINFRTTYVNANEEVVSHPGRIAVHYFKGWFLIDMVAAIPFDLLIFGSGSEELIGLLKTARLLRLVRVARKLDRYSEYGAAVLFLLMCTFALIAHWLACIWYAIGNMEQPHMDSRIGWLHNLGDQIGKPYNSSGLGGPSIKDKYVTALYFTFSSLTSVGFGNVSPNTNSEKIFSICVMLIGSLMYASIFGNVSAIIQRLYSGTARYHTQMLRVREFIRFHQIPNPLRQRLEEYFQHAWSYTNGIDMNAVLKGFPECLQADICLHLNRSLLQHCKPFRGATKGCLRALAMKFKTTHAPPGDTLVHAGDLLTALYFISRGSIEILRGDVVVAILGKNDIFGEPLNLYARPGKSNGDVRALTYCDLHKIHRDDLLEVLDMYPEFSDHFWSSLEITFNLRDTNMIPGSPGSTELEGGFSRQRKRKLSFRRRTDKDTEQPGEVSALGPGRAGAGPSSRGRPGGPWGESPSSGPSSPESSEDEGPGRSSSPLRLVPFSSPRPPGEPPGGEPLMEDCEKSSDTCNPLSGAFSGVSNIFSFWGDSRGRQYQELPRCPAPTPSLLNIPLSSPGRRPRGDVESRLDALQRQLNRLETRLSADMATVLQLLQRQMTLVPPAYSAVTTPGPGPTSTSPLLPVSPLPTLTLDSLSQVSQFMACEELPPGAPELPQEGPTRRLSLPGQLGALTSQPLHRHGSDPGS
`O=C(NCCC(=O)N1CCCC1)c1ccccc1Cl`: the “hERG current change (%, negative = inhibition) at 10uM” value came to 22%. To `Cc1cccc(NC(=O)c2ccc(NCCc3ccccc3)c([N+](=O)[O-])c2)c1` belongs 6.78%. The value for `CN1CCN(c2c(F)cc([N+](=O)[O-])c(N)c2Br)CC1` was -45.3%; that for `COc1ccc(C(=O)NC2CCCN(Cc3ccc(Cl)cc3)C2)c(OC)c1` (centres unmarked) was -79.5%; that for `CCCOC(=O)c1ccc(NC(=O)C(=O)NCC2CCCO2)cc1` (centres unmarked) was 4.7%. The value for `CCOC(=O)N1CCC(c2cc(=O)n3[nH]cc(C(=O)OC)c3n2)CC1` was 9.34%; that for `O=C(NNC(=O)c1ccc(-n2cncn2)c([N+](=O)[O-])c1)c1ccc(Cl)cc1` was -9.94%; that for `Cc1nc2sccn2c(=O)c1S(=O)(=O)N1CCN(c2cccc(Cl)c2)CC1` was -0.478%. As for `O=C(CN1CCN(C(=O)C2CCCO2)CC1)Nc1cc(C(F)(F)F)ccc1Cl` (centres unmarked), the “hERG current change (%, negative = inhibition) at 10uM” value amounted to -45.8%. As for `O=C(C1CCCCN1S(=O)(=O)c1ccccc1)N1CCCCC1` (centres unmarked), the “hERG current change (%, negative = inhibition) at 10uM” value turned out to be -1.03%. To `CSc1cccc(CN2CCN(Cc3ccccc3)C(CCO)C2)c1` (centres unmarked) belongs -57.7%; to `CCOc1cc(-c2nc(C)c(C(C)=O)n2O)ccc1OCC(=O)Nc1ccccc1`, -0.49%; to `O=C(CN1CCCC1)Nc1c2c(nc3ccccc13)N(Cc1ccccc1)CC2.O=C(O)C(=O)O`, 6.05%. To `O=C(NCCCn1ccnc1)c1cc(-c2ccccc2)on1` belongs -16.3%; to `CCCCN(CCCC)CCNC(=O)c1cn(CC)c2ccc(S(=O)(=O)N(C)C3CCCCC3)cc2c1=O`, -82.5%. In the case of `COc1ccc(CCN(Cc2cc3ccc(C)cc3n3nnnc23)C(C)=O)cc1OC`, the “hERG current change (%, negative = inhibition) at 10uM” value is listed as -32.7%.

For the compound `CN=C(Nc1cccnc1)c1ccccc1`, the “hERG current change (%, negative = inhibition) at 10uM” value is 15.6%. The value for `O=C(C1CCCN(c2ncnc3c2nc2n3CCCCC2)C1)N1CCN(c2ccccc2)CC1` (centres unmarked) was -74%; that for `C/C(=N\NC(=O)CSc1nc(C)cc(C)n1)c1ccc2c(c1)OCCO2` was 18.3%; that for `CCOc1ccccc1CN1CCNC(=O)C1CC(=O)N(C)Cc1nonc1C` (centres unmarked) was 8.59%. To `CCOc1ccc(-c2csc(NC(=O)C3CCCO3)n2)cc1` (centres unmarked) belongs 4.35%. Regarding `Cc1csc(Nc2ccc(Cl)cc2)[n+]1-c1ccc(Cl)cc1.[Br-]`, the “hERG current change (%, negative = inhibition) at 10uM” value was 14.9%.

Regarding `CC1(OC(=O)CCc2ccccc2)C(=O)C=C2C=C(c3ccc(C#N)cc3)N(C3CC3)C=C2C1=O` (centres unmarked), the “hERG current change (%, negative = inhibition) at 10uM” value is -51.7%. `CC(=C/c1ccccc1)/C=N/NC(=O)c1ccccn1`: the “hERG current change (%, negative = inhibition) at 10uM” value is reported as -30.3%.

Turning to `O=C(c1cc(-c2ccc(O)cc2)on1)N1CCCc2ccccc21`, the “hERG current change (%, negative = inhibition) at 10uM” value is -29.5%. To `COc1ccc(-c2noc(=O)n2Cc2ccc(C#N)cc2)cc1` belongs -70.1%; to `Cc1cc(C(=O)OCC(=O)Nc2nc(-c3ccccc3)cs2)c(C)o1`, 15.8%; to `N#Cc1ccc(CN2CCN(C(=O)c3ccc(S(=O)(=O)N4CCCCCC4)cc3)CC2)cc1`, -40.9%. To `CNC(=O)NC(=O)COC(=O)c1cccc(S(=O)(=O)N2CC3(C)CC2CC(C)(C)C3)c1` (centres unmarked) belongs -14.4%. For `CCOC(=O)C1(CCOc2ccccc2)CCN(Cc2ccccc2O)CC1`, the “hERG current change (%, negative = inhibition) at 10uM” value is recorded as -30.8%.

With `Cc1ccc(C(=O)N2CCN(c3ncccn3)CC2)c(C)c1`, the “hERG current change (%, negative = inhibition) at 10uM” value is 12.1%. The value for `CN(C)S(=O)(=O)c1ccc(C(=O)Nc2ccc3c(c2)CCC3)cc1` was -52%. To `C#CCOCCOCCOCCNc1nc(N2CCN(C(=O)CCCCCCCCCCNC(=O)Cn3cc(CCCCCN)nn3)CC2)nc(N2CCN(C(=O)CCCCCCCCCCNC(=O)[C@@H](CCC(=O)O)n3cc(CCCCCN)nn3)CC2)n1` belongs -5.58%.

Take `COCCNC(=O)c1cc2cc3ccc(OC)cc3nc2o1`: the “hERG current change (%, negative = inhibition) at 10uM” value was 12.8%.

As to `O=C(O)c1cccc(S(=O)(=O)N2CCC(n3nnc4cc(C(F)(F)F)ccc43)CC2)c1`, the “hERG current change (%, negative = inhibition) at 10uM” value was 20.7%. The value for `Cc1cc(NC(=O)CSc2nnc(C3CC3)n2Cc2ccccc2)no1` was -8.63%; that for `CCN1C(=O)/C(=C2/C=CC=CN2C)SC1=S` was -35.2%; that for `Cc1nn(-c2cc(N3CCCCCC3)ccc2[N+](=O)[O-])c(=O)c2ccccc12` was 6.02%. The value for `Cc1ccccc1N1CCN(CCC(=O)Nc2ccc(F)cc2)CC1` was -67.5%; that for `O=C(c1ccco1)N1CCCN(Cc2cn[nH]c2-c2ccc(-c3ccccc3)cc2)CC1` was -59.3%. To `Nc1ccc(-c2cnc3ccccc3n2)cc1` belongs 0.217%.

On to `COCCN(Cc1cccs1)S(=O)(=O)c1ccc(-c2ccc(=O)[nH]n2)s1`, for which the “hERG current change (%, negative = inhibition) at 10uM” value is given as -46.8%. Regarding `Cc1ccc(-n2ncc3c2CC(C)(C)CC3NC(=O)c2ccc[n+]([O-])c2)cc1` (centres unmarked), the “hERG current change (%, negative = inhibition) at 10uM” value is listed as -1.89%.

On to `COc1cc(C(=O)OC(C)CN2C(C)CCCC2C)cc(OC)c1OC.Cl` (centres unmarked), for which the “hERG current change (%, negative = inhibition) at 10uM” value is given as -50.2%. The value for `Cc1cccc(C2C3=C(CCCC3=O)N=C3c4ccccc4C(=O)C32)c1` (centres unmarked) was -0.327%; that for `O=C(NCc1ccccc1)c1ccc(C2SCC(=O)N2Cc2ccccc2)cc1` (centres unmarked) was -12.6%. The value for `NC(=O)c1ccsc1NC(=O)COC(=O)c1cnccn1` was 2.13%. For `CCCNS(=O)(=O)c1ccc(OCC(=O)N2CCN(Cc3ccccc3)CC2)cc1`, the “hERG current change (%, negative = inhibition) at 10uM” value is -28.6%. The value for `Cc1c(NS(=O)(=O)c2ccc(Cl)c(C(=O)OC(C)C(=O)NCc3ccco3)c2)c(=O)n(-c2ccccc2)n1C` (centres unmarked) was -77.5%.

For `Cn1ccnc1C(O)c1cc(C(C)(C)C)c(O)c(C(C)(C)C)c1` (centres unmarked), the “hERG current change (%, negative = inhibition) at 10uM” value is -37.3%.

Turning to `Cc1cccc(CCN2C(Nc3ccccc3)=NC[C@@H]2C)c1`, the “hERG current change (%, negative = inhibition) at 10uM” value came to -23%. `Cn1cc([C@@H]2C[C@H]3CN(Cc4cccc(Cl)c4)C(=O)[C@]34CCCN24)c2ccccc21`: the “hERG current change (%, negative = inhibition) at 10uM” value was -72.7%. The value for `CC(Sc1nnc(COc2ccc(Cl)cc2)n1Cc1ccco1)C(=O)N1CCNC1=O` (centres unmarked) was -55.9%. To `CC(=O)c1sc(NC(=O)CCOc2ccccc2)nc1C` belongs 5.9%; to `CC(=O)c1c(COC(=O)c2cccc(C)c2)nc2ccccc2[n+]1[O-]`, -1.95%. To `CCN(CC)CCNc1nc(-c2ccc(OC)cc2)c(-c2ccc(OC)cc2)s1` belongs -52.6%. Regarding `CCC(C(=O)N1CC2(C)CC1CC(C)(C)C2)N1C(=O)c2ccccc2C1=O` (centres unmarked), the “hERG current change (%, negative = inhibition) at 10uM” value turned out to be -18.3%.

In the case of `CCCCC(CC)C(=O)Nc1cc(C(=O)NCc2ccc(C)cc2)ccc1N1CCC2(CC1)CC(c1cccc(Br)c1)=NO2` (centres unmarked), the “hERG current change (%, negative = inhibition) at 10uM” value was 17.6%. To `Cc1sc2nc(C(C)C)nc(SCC(=O)N3CCOCC3)c2c1C` belongs -0.958%.

The record behind these values is PMC4336329 (PLoS ONE, 2015).
